Laboratory results taken from PubChem BioAssay (NCATS).
Results filed as inconclusive are left out. Calls of active or inactive are those of the source. The call rests on the fitted dose curve; in most records, active means well fitted curve in the direction sought with a large enough effect; inconclusive means small, poorly fitted or top-dose-only effect, or another doubt; inactive means no such curve, though single readings can be large; an effect the other way counts as inactive or inconclusive.

What was measured:
[1] = Confirmatory screen GU Rhodamine qHTS for Zika virus inhibitors qHTS (AID 1347157); further: nearly all actives have a fitted effect of over 70% in size
In short: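 Percent inhibition came from the 15-min rise in Rhodamine110 fluorescence (1.5 microM substrate, ~15% conversion), normalized to no-inhibitor and no-enzyme wells and Hill-fitted. Unlinked protease, 25 nM, pH 8.0 Tris buffer; compounds up to 114 microM, 15-min preincubation.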

[2] = ZIKV-mCherry secondary qHTS for Zika virus inhibitors (AID 1347158)
In short: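 This orthogonal imaging screen measured ZIKV-mCherry infection of Vero cells exposed to compound, MOI 1, 48-72 h. Percent infection came from segmented nuclei scored mCherry-positive above 3 SD of negative controls.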

[3] = tested on: Zika virus NS2B-NS3 protease (unlinked complex); test: Primary screen GU Rhodamine qHTS for Zika virus inhibitors: Unlinked NS2B-NS3 protease assay (AID 1347159); further: nearly all actives have a fitted effect of over 60% in size
In short: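 Enzyme 25 nM in Tris-HCl pH 8.0 + 0.01% Tween 20; compounds up to 114 microM, 15 min RT dark; + Rhod110 substrate 1.5 microM; read t0 and 15 min; delta fluorescence → % inhibition → 4-parameter Hill fit.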

[4] = tested on: Zika virus NS2B-NS3 protease (linked construct); test: Primary screen NINDS Rhodamine qHTS for Zika virus inhibitors (AID 1347160); further: nearly all actives have a fitted effect of over 55% in size
In short: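 Enzyme (25 nM, linked NS2B-NS3) was preincubated 15 min with compound in 10 mM Tris-HCl pH 8.0, 0.01% Tween 20. Rhodamine110 substrate (1.5 microM) was then added and fluorescence read at start and after 15 min.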

[5] = Confirmatory screen NINDS Rhodamine qHTS for Zika virus inhibitors (AID 1347161); further: nearly all actives have a fitted effect of over 60% in size
In short: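 Aprotinin served as in-plate control. Conditions: 25 nM linked NS2B-NS3, pH 8.0 Tris buffer, titrated compounds, 15 min preincubation and 15 min reaction with 1.5 microM Rhod110 substrate at room temperature.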

[6] = tested on: Zika virus NS2B-NS3 protease (linked); test: 384 well plate NINDS AMC confirmatory qHTS for Zika virus inhibitors (AID 1347163); further: nearly all actives have a fitted effect of over 50% in size
In short: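 Enzyme (5, 30 or 60 nM final) first met test compounds for ~15 min. The AMC-tagged peptide Ac-VKTGKR-AMC followed at 30 microM. Fluorescence was then recorded at 25 min and scaled against no-enzyme and no-inhibitor wells.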

[7] = tested on: Zika virus NS2B-NS3 protease (linked construct); test: 384 well plate NINDS Rhodamine confirmatory qHTS for Zika virus inhibitors (AID 1347164);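 further: fluorescence from protease cleavage of Ac-LKRR-rhodamine 110 substrate; nearly all actives have a fitted effect of over 65% in size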
In short: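 Linked NS2B-NS3 protease (final 5, 30 or 60 nM) preincubated ~15 minutes with compounds, then 10 microM Ac-LKRR-Rhodamine 110 added. Fluorescence (485/538 nm) read after 25 minutes at room temperature, normalized to no-enzyme and no-inhibitor controls.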

[8] = tested on: Zika virus NS2B-NS3 protease (linked construct); test: Confirmatory screen NINDS AMC qHTS for Zika virus inhibitors (AID 1347152); further: nearly all actives have a fitted effect of over 70% in size
In short: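 Linked NS2B-NS3 protease, 1 nM, in 10 mM Tris-HCl pH 8.0, 0.01% Tween 20; compounds preincubated 15 min at room temperature. Nle-KRR-AMC 10 microM (Km 18.3 µM); 15-min fluorescence change (340/450 nm) fitted to 4-parameter Hill.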

[9] = tested on: Zika virus NS2B-NS3 protease (unlinked complex); test: Confirmatory screen GU AMC qHTS for Zika virus inhibitors (AID 1347153);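 further: enzyme at 25 nM with substrate at 10 µM below its Km of 18.3 µM; nearly all actives have a fitted effect of over 70% in size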
In short: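 Fluorescence change (ex 340/em 450 nm) over 15 min, ~20% substrate conversion, normalized to no-inhibitor and no-enzyme controls, then Hill-fitted. Unlinked protease at 25 nM; AMC peptide 10 µM.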

Measured: Potency
Potency means the concentration at half of the fitted maximal effect.

COc1cccc(OC)c1-c1cc(C(=O)N[C@@H](CC(C)C)C(=O)O)nn1-c1ccnc2cc(Cl)ccc12
active: [1] 17.5 µM | [3] 22.4 µM | [4] 10 µM | [5] 12.4 µM | [6] 31.6 µM
inactive: [2] | [7]

COc1cc2c(c(OC)c1O)C(c1ccc(O)cc1)C1C(=O)OC3C(COC(=O)C1=C2)OC(CO)(OC1OC(COC(=O)/C=C/c2ccc(OC4OC(C)C(O)C(O)C4O)cc2)C(O)C(O)C1O)C3O (configuration not stated)
inactive: [3]
active: [1] 7.44 µM | [5] 7.44 µM

Cc1ccc2[nH]c(=O)c(C3=NN(C(=O)CCC(=O)O)C(c4ccc(Br)cc4)C3)c(-c3ccccc3)c2c1 (configuration not stated)
inactive: [6] | [7]
active: [8] 44.1 µM | [9] 49.4 µM | [1] 3.93 µM | [3] 6.31 µM | [4] 3.16 µM | [5] 3.93 µM

C=C1CCC2C(C)(C)CCC[C@]2(C)[C@H]1CC/C(C)=C/C(=O)O (some centres not stated)
active: [8] 44.1 µM | [9] 39.3 µM | [1] 11.1 µM | [3] 3.55 µM | [4] 5.62 µM | [5] 4.94 µM | [6] 2 µM

COc1cc(C)c(C(=O)OC2C(C)OC(OC3CCC(C)C4C3C=C(C)C3/C(C)=C\CC/C(C)=C/C5(C)C=C(C(=O)O)C(C)CC56OC(=O)/C(=C(\O)C34C)C6=O)C(O)C2O)c(OC)c1 (configuration not stated)
active: [8] 9.37 µM | [9] 9.37 µM | [1] 2.64 µM | [3] 1.26 µM | [4] 2.47 µM | [5] 1.32 µM

COc1cc(Nc2nc3ccccc3nc2NS(=O)(=O)c2cccc(NC(=O)c3ccc(C)c(OC)c3)c2)cc(OC)c1
active: [8] 13.9 µM | [1] 1.39 µM | [3] 3.55 µM | [4] 7.94 µM | [5] 1.97 µM
inactive: [6] | [7]

CC1(C)[C@H]2C[C@H](C/C=C\CCCC(=O)O)[C@@H](NC(=O)c3csc4ccc(O)cc34)[C@@H]1C2
active: [1] 24.8 µM | [3] 14.1 µM | [5] 31.2 µM
inactive: [4]

C=C1C2CCC3C(CCC4[C@@]3(C)CCC[C@@]4(C)C(=O)O)(C2)[C@@H]1OC(=O)/C(C)=C\C (some centres not stated)
active: [8] 21.5 µM | [1] 6.81 µM | [3] 6.31 µM | [4] 10 µM | [5] 6.07 µM | [6] 39.8 µM | [7] 8.91 µM

C/C(=C\CC/C(C)=C/CC[C@]1(C)CCc2cc(O)cc(C)c2O1)CC/C=C(\C)C(=O)O
inactive: [2]
active: [8] 19.2 µM | [1] 3.83 µM | [3] 8.91 µM | [4] 2.2 µM | [5] 1.92 µM | [6] 5.01 µM | [7] 2.51 µM

CC(=O)OC12CC(C)C(OC(=O)c3ccccc3)C1/C=C(/C)C(OC(=O)c1ccccc1)CC(=O)C(C)(C)/C=C/C(C)C2=O (configuration not stated)
active: [1] 4.64 µM | [3] 6.31 µM | [4] 7.08 µM | [5] 3.68 µM | [7] 35.5 µM

COc1cnc(-c2ccc(Cn3c(CC(C)(C)C(=O)O)c(SC(C)(C)C)c4cc(OC[C@@H]5Cc6ccccc6N5C(C)=O)ccc43)cc2)nc1
active: [8] 12.2 µM | [1] 1.53 µM | [2] 10 µM | [3] 3.98 µM | [4] 3.16 µM | [5] 2.43 µM | [6] 0.631 µM | [7] 1.78 µM

C=CC1(C)C=C2CC[C@H]3[C@@](C)(C(=O)O)CCC[C@]3(C)C2CC1 (some centres not stated)
active: [1] 15.3 µM | [3] 7.94 µM | [4] 3.55 µM | [5] 9.67 µM | [6] 70.8 µM | [7] 20 µM

C/C=C/C=C/C=C/C(=O)O[C@@H]1[C@@H](OC)C2=C(C(=O)N(C(CCC(=O)O)C(=O)O)C2)[C@@]2(C)CCCC(C)(C)[C@H]12 (some centres not stated)
active: [8] 24.2 µM | [9] 9.61 µM | [1] 4.82 µM | [3] 4.47 µM | [4] 7.08 µM | [5] 2.71 µM | [6] 2.24 µM | [7] 15.8 µM
inactive: [2]

COc1ccc(C2C(C(=O)O)C(C(=O)O)C2c2ccc(OC)cc2O[C@@H]2O[C@H](CO)[C@@H](O)[C@H](O)[C@H]2O)c(O[C@@H]2O[C@H](CO)[C@@H](O)[C@H](O)[C@H]2O)c1 (some centres not stated)
inactive: [4]
active: [1] 9.26 µM | [3] 7.94 µM | [5] 11.7 µM

Cc1ccc([C@@H]2CC=C(C(=O)O)[C@H](c3ccc(C(C)(C)C)cc3)N2S(=O)(=O)c2ccc(C)cc2)cc1
active: [8] 15.6 µM | [9] 19.7 µM | [1] 3.12 µM | [3] 2.51 µM | [4] 2.24 µM | [5] 2.78 µM | [6] 3.55 µM | [7] 4.47 µM
